Sampled rows, rich in hits. Any-hit rate of the full collection: about 1.8%.
p53ts 32C kill = kills p53ts cells at the permissive temperature; H1299-p53A138V at 32C, ATP luminescence viability, 24 h; Potency, µM (titrated, usually from 46.1 µM), without a hit: at the highest dose activity change, negative = cytotoxicity, actives largely listed as cytotoxic; 130,000 compounds, 0.93% hits;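 further: 0% = DMSO and -100% = full killing by reference compound; nearly all actives have a fitted effect of over 55% in size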
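Viability by ATPlite luminescence after 24 h compound treatment (up to 46 uM) at the permissive 32C. Cells are H1299 carrying p53 A138V. Scale runs from DMSO basal to 100 uM tamoxifen as full kill; AC50 from Hill fits.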
p53ts 39C tox = kills p53ts cells at the nonpermissive temperature; 130,000 compounds, 1.5% hits; AID 902; Potency, µM (series often up to 46.1 µM), without a hit: at the highest dose activity change, negative = cell killing, hits mostly cytotoxic; H1299-p53A138V viability at 39C, ATP luminescence, 24 h; further: on the % scale 0 is the no-effect control and ±100 the full control effect; nearly all actives have a fitted effect of over 55% in size
Peg3 imprint = induces erasure of genomic imprints in mouse ES cells | mouse ES Peg3-LacZ reporter, beta-gal luminescence, 40 h | Potency, µM (series often up to 60.7 µM), without a hit: at the top dose activity change, positive = activation, hits mostly activators | 110,000 compounds, 0.02% hits
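Gelatin-coated wells received 300 freshly trypsinized female ES cells with a Peg3LacZ-Neo reporter on the maternal allele, then incubated 40 hours at 37C. BetaGlo was added for 5 minutes at room temperature before a single luminescence read.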
Active calls of the source: *; ? = inconclusive; . = not tested or not shown; [ ] = another dose, or the depositor's remark. The call rests on the fitted dose curve; in most records, active means well fitted curve in the direction sought with a large enough effect; inconclusive means small, poorly fitted or top-dose-only effect, or another doubt; inactive means no such curve, though single readings can be large; an effect the other way counts as inactive or inconclusive. Potency means the concentration at half of the fitted maximal effect.

SMILES	p53ts 32C kill	p53ts 39C tox	Peg3 imprint
CC(=O)c1cccc(NC(=O)Cn2c(=O)c(CNc3ccc(C)cc3)cc3cc4c(cc32)OCCO4)c1	-4.9%	-17.5%	7.1%[10.9 µM]
Cc1cccc(C)c1NC(=O)Cn1c(=O)n(Cc2ccc(C(=O)NCc3ccco3)cc2)c(=O)c2sccc21	-6.4%	-22.9%	-12.8%[10.9 µM]
COc1ccccc1-c1cc(=O)c2cccc(OC)c2o1	3.4%	0.1%	-20.5%
CC(=O)c1ccc(NC(=O)c2cc(-c3ccc4c(c3)OCO4)on2)cc1	8.2%	20.2%	7.4%[10.9 µM]
Clc1cccc(-n2ncc3c(NC4CCCCC4)ncnc32)c1	?	12.6µM*	-12.5%[10.9 µM]
COc1cccc(-c2nccc(-n3ccnc3)n2)c1	-26.7%	?	-18.5%
Cc1ccc(CSc2ncc(Cl)c(C(=O)Nc3nc4ccc(C)cc4s3)n2)cc1	-2.1%	-13.8%	-11.0%[10.9 µM]
COc1ccccc1N=c1oc2cc(O)ccc2cc1C(N)=O	?	12.6µM*	1.6%
Cc1nc(NCCO)c2nc(-c3ccccc3)n(CCCN(C)C)c2n1	0.1%	-2.8%	-0.2%
Cc1nc(NCc2ccccc2)c2nc(-c3ccccc3)n(CCCN3CCCCC3C)c2n1 (stereo not drawn)	-17.8%	?	-2.9%
CCc1ccc(-c2[nH]nc3nc(-c4cc(OC)ccc4OC)cc(C(=O)O)c23)cc1	-1.9%	3.98µM*	?
Cc1cc(NC(c2cccnc2)c2c(C)[nH]c3ccccc23)no1 (stereo not drawn)	7.2%	17.0%	-8.6%
CCOc1ccc(NC(=O)CC2C(=O)N(c3ccc(C)cc3)C(=O)N2C2CCCCC2)cc1 (stereo not drawn)	-8.6%	4.7%	-4.2%[10.9 µM]
CN(C)c1ccc(C(CNS(=O)(=O)c2ccc(Br)cc2)N2CCCC2)cc1 (stereo not drawn)	-9.8%	-5.2%	-6.0%[10.9 µM]
CC(CCc1ccccc1)NC(=O)Cn1ncc2c3ccccc3n(Cc3ccccc3)c2c1=O (stereo not drawn)	-4.5%	-14.8%	-11.2%[10.9 µM]
c1ccc(-c2ccc(N3CC4(CCNCC4)C3)cc2)cc1	20µM*	15.8µM*	.
CCN(CC)CCn1c(-c2ccccc2)nc2c(NCCOC)nc(C)nc21	-0.2%	-5.3%	-15.3%
COc1ccc(NC(=O)c2ccc(-c3ccc(-c4noc(C)n4)cc3C)cc2)cc1OCCN(C)C	25.1µM*	7.94µM*	-33.9%
CCOc1cc2sc(N3CCC(C(=O)Nc4ccccc4Cl)CC3)nc2cc1Br	-1.9%	-20.4%	-3.4%[10.9 µM]
CCCCS(=O)CC(O)CSc1nc(-c2ccc(OC)cc2)cc(-c2ccccc2)c1C#N (stereo not drawn)	6.9%	4.7%	-5.6%[10.9 µM]
c1ccc(-c2nnc(-c3ccccn3)nn2)nc1	?	?	-55.8%
Cc1cccc(NC(=O)Cn2c(=O)n(Cc3nc(-c4ccccc4)no3)c(=O)c3ccccc32)c1	-15.7%	?	15.8%[10.9 µM]
Cc1ccc(Nc2c(-c3c[nH]c4ccccc34)nc3ccccn23)cc1	?	15.8µM*	4.5%[10.9 µM]
O=C(/C=C/c1ccc(O)cc1)c1cccs1	31.6µM*	?	-91.9%
CS(=O)c1nc(-c2ccc(Br)cc2)cc(-c2ccccc2)c1C#N (stereo not drawn)	20µM*	?	-26.0%
SMILES	p53ts 32C kill	p53ts 39C tox	Peg3 imprint
CN(C)c1ccc(-c2nc(NCc3cccnc3)c3ccccc3n2)cc1	5.01µM*	3.98µM*	-47.2%
CC(C)c1ccc2oc(-c3cc(NC(=O)c4cccnc4)ccc3Cl)nc2c1	20µM*	?	-11.4%[10.9 µM]
Nc1nnc(CC(=O)N/N=C\c2cc([N+](=O)[O-])ccc2O)s1	.	8.1%	.
Cc1ccc(NC(=O)Cn2c(=O)n(-c3ccccc3)c(=O)c3ccc(C(=O)NCc4ccc5c(c4)OCO5)cc32)c(C)c1	?	7.94µM*	-8.7%[10.9 µM]
COc1cccc2sc(N3CCN(c4nc5ccccc5s4)CC3)nc12	-5.4%	4.1%	-3.9%
CCCCC(CC)CN=C(N)NC(N)=NCCCCCCN=C(N)NC(N)=NCC(CC)CCCC (stereo not drawn)	15.8µM*	?	-34.5%
NC1=NC(c2ccc(Br)cc2)n2c(nc3ccccc32)N1 (stereo not drawn)	6.6%	-17.0%	-16.1%
CCOC(=O)Cc1ccc(NC(=O)NC(C)c2c(-n3cccc3)sc(C)c2C)cc1 (stereo not drawn)	15.8%	-18.0%	-11.3%[10.9 µM]
Cc1cccc(C)c1NC(=O)c1oc2ccc3c(c2c1C)C(=O)CC(C)(C)O3	20.9%	-1.4%	-12.5%[10.9 µM]
CC12CC[C@@H]3c4ccc(OP(=O)(O)O)cc4CCC3C1CCC2=O (stereo partly drawn)	1.7%[9.22 µM]	-7.7%[9.22 µM]	-1.1%[10.9 µM]
CCCCC(CC)CNC(=O)c1ccc2c(=O)n(Cc3ccc(OC)cc3)c(=O)[nH]c2c1 (stereo not drawn)	4.9%	27.6%	-3.8%[10.9 µM]
O=C(c1ccc(F)cc1)c1ccc(N2CCCC2)cc1	-21.6%	?	-20.8%
O=C(Nc1ccc2c(c1)OCCO2)c1ccc2nccnc2c1	?	3.98µM*	-80.6%
COc1ccc(/C=C(\C#N)C(N)=O)c(OC)c1	5.7%[9.22 µM]	7.0%[9.22 µM]	4.7%[10.9 µM]
CCc1ccccc1NS(=O)(=O)c1ccc2[nH]cc(C(=O)N(CC)Cc3ccccc3)c(=O)c2c1	2.9%	-11.5%	-9.0%[10.9 µM]
O=C(Nc1ccc2c(c1)OCO2)c1cc(C2CC2)on1	?	?	-43.3%
CCOc1ccc(-c2cc(C(=O)N3CCN(c4ccccn4)CC3)c3ccccc3n2)cc1	2.51µM*	?	-16.9%
COc1cccc(NC(=O)CSc2nnc(-c3cccc(OC)c3)o2)c1	12.6µM*	10µM*	-41.7%[10.9 µM]
CCOC(=O)N1CCN(Cc2nc3cc(NC(=O)c4ccccc4Cl)ccc3n2C(C)C)CC1	?	-12.5%	-28.4%[10.9 µM]
Cc1ccc2cc3cc(C(=O)N4CCN(c5ccc(Cl)cc5)CC4)oc3nc2c1	6.6%	4.6%	-12.0%[10.9 µM]
Cc1ccccc1CCNC(=O)c1ccc2c(c1)nc1n2CCCCC1	1.58µM*	1µM*	-4.4%[10.9 µM]
O=C(COc1ccccc1C(=O)c1cnn(-c2ccccc2)c1)Nc1ccccc1	11.2µM*	?	.
Cc1ccc(Cl)cc1-n1ncc2c(NC3CCCCC3)ncnc21	-0.6%	4.3%	-8.4%[10.9 µM]
O=c1cc(-c2ccccc2)oc2cc(O)c(O)c(O)c12	?	0.631µM*	-16.0%
c1ccc(Nc2nc(-c3cccs3)cs2)nc1	12.6µM*	?	-88.3%
SMILES	p53ts 32C kill	p53ts 39C tox	Peg3 imprint
COc1cc(OC)c(NS(=O)(=O)c2ccc3oc(=O)c4ncn(C)c4c3c2)cc1Cl	3.5%	13.8%	?
CN(CCc1ccc(Cl)c(Cl)c1)CCN1CCCCCC1	?	15.8µM*	-22.3%
CCN(CC)CCn1c(=N)n(CCOc2ccccc2Cl)c2ccccc21	?	10µM*	-7.5%[10.9 µM]
COc1ccc(C(=O)Nc2ccc3nc(N4CCC(C)CC4)cc(C)c3c2)cc1	-22.4%	?	-13.6%[10.9 µM]
O=c1cc(-c2ccccc2)nc2nc(CCc3ccccc3)[nH]n12	12.9%	7.7%	-8.8%
Cc1cccc(-c2nc3ccccc3n2Cc2ccccc2)c1	-22.1%	?	11.8%[10.9 µM]
CC(C)c1ccc(NC(=O)CCCc2nc(-c3ccc(Cl)cc3)no2)cc1	1.6%	-15.5%	-4.6%[10.9 µM]
Cc1cc(C)n(-c2nc3ccccc3nc2N2CCN(c3cccc(C(F)(F)F)c3)CC2)n1	12.4%	1.6%	-5.4%[10.9 µM]
Cc1nnc(NC(=O)CSc2nccn2Cc2ccc(Cl)cc2)s1	11.0%	-9.5%	-9.5%[10.9 µM]
CC(C)(C)c1ccc(C2Sc3ccccc3NC3=C2C(=O)c2ccccc23)cc1 (stereo not drawn)	-5.4%	2.5%	-15.7%[10.9 µM]
O=C(N[C@@H](Cc1ccccc1)C(=O)CCl)OCc1ccccc1	3.98µM*	3.16µM*	-30.5%
O=C(Nc1cccc(C(F)(F)F)c1)c1noc2c1CCc1ccccc1-2	-0.9%	-15.9%	-2.9%[10.9 µM]
O=C(CCn1c(=O)c2cccn2c2ccc(F)cc21)NCCc1ccc(Cl)cc1	5.8%	-19.4%	17.6%[10.9 µM]
CCOC(=O)c1c(C)[nH]c(C)c1S(=O)(=O)N1CCCC(C(=O)NCc2cccc(C)c2)C1 (stereo not drawn)	2.9%	-2.9%	1.5%[10.9 µM]
